# In the library only some 10% were active in any assay of this set; here they are far more common.
# ALDH1A1 inh – ALDH1A1 (human) enzyme inhibition. Potency, µM (titrated, usually from 75.3 µM), inactives show at the highest dose activity, negative = inhibition, hits mostly inhibitors. 220,000 tested, 7.3% active. P00352. Purified ALDH1A1, NADH fluorescence, propionaldehyde substrate;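 also: potency is read from the fitted curve at half-maximal effect; plate controls were no enzyme wells and a reference inhibitor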
# HPGD inh – inhibitors of human 15-hydroxyprostaglandin dehydrogenase (HPGD). 150,000 tested, 4.3% active. AID 894. P15428. Potency, µM, inactives show at the highest dose activity change, negative = inhibition, usual class: inhibitors. purified HPGD, NADH fluorescence kinetic, PGE2 substrate; also: potency is read from the fitted curve at half-maximal effect
# Target sequence (P15428 whole entry, looked up): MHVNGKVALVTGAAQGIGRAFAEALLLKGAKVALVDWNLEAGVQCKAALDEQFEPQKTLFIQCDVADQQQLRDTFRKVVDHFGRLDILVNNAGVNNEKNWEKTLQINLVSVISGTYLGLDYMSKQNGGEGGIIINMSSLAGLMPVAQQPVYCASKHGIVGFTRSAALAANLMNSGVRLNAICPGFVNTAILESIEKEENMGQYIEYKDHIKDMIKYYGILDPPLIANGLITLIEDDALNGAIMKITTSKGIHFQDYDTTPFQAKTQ
#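 20 nM HPGD preincubated 15 min at room temperature with compound in 50 mM Tris-HCl pH 8, 0.01% Tween 20. Started with 1 mM NAD+ and 30 uM prostaglandin E2; NADH fluorescence (360/450 nm) read 5 times over 30-s intervals, last minus first.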
# Lamin A splicing – LMNA splicing modulation; 200,000 tested, 0.01% active; HeLa LMNA splicing GFP/RFP minigene ratio, 48 h; Potency, µM (doses to about 46.1 µM), without a hit: top-dose ratio change, negative = inhibition, usual class: inhibitors; AID 1487; active = well fitted inhibition curve with a large enough effect in the signal ratio, with a control signal flat, not every such curve was filed as active; inconclusive = small, poorly fitted or top-dose-only effect, or effect the other way, or a change in a side signal; the % refers to the signal ratio; also: potency is read from the fitted curve at half-maximal effect
#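 S3 HeLa cells stably expressing lamin A-EGFP splicing minigene plus DsRed2, 600 cells/well, 48 h compound exposure at 37C. Laser-scanning cytometry; analysed as GFP (500-530 nm)/RFP (575-640 nm) total intensity ratio; 0.5% DMSO vehicle.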
# ALOX12 inhib – 12-hLO (ALOX12) enzyme inhibition; purified 12-hLO, xylenol orange hydroperoxide absorbance; 150,000 tested, 0.12% active; AID 1452; Potency, µM (doses to about 57.1 µM), without a hit: at the top dose activity change, negative = inhibition, hits mostly inhibitors; P18054; active = well fitted inhibition curve with a large enough effect; inconclusive = small, poorly fitted or top-dose-only effect; also: potency is read from the fitted curve at half-maximal effect; nearly all actives have a fitted effect of over 55% in size
#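 Purified human 12hLO (150 nM), preincubated 15 min with compound, then 40 uM arachidonic acid for 30 min, room temperature, Hepes pH 7.0 with 0.01% Triton X-100. Hydroperoxide detected by ferrous iron/xylenol orange; 573/405 nm absorbance ratio gives reaction progress.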
# PNC assembly inh – perinucleolar compartment assembly inhibition; 140,000 tested, 3.1% active; AID 2417; PC3M PTB-GFP, PNC prevalence imaging, 16 h; hits give low values; activity change (PNC), negative = inhibition, % at 10 µM;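 active = readout at or below -70, meaning at least 70% loss of cells showing the perinucleolar compartment, a nuclear body marking cancer cells; inconclusive = readout between -30 and a set limit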;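 also: plate controls were DMSO wells for no effect and camptothecin positive control wells for full effect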
#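 Compounds are pinned in duplicate onto adhered PC3M cells stably expressing GFP-tagged PTB and incubated 16 h at 37 C. Cells are then fixed, nuclei stained with Hoechst, and PNC-positive cells counted.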
# * hit, by the source's call; ? = inconclusive; . = not tested or not shown; ! = repeats disagree; [ ] = remark or other dose. Unless noted, calls follow the shape of the dose curve; as a rule, active = well fitted inhibition curve with a large enough effect (not every such curve was filed as active); inconclusive = small, poorly fitted or top-dose-only effect, or another doubt; inactive = no such curve, though single readings can be large or run the other way. Unless noted, % is scaled to controls: 0 for no effect and ±100 for the full control effect.
SMILES,ALDH1A1 inh,HPGD inh,Lamin A splicing,ALOX12 inhib,PNC assembly inh
Cc1cc2cc(CN(Cc3nnnn3C3CCCCC3)CC3CCCO3)c(=O)[nH]c2cc1C (configuration not stated),?,-7%,3%,?,29
COc1ccc(CCNC(=O)Cc2c(Cl)cccc2Cl)cc1,-1%,.,-3%[46 µM],.,.
CN1C(=O)/C(=C/c2ccccc2OCc2ccccc2)NC1=S,?,11µM*,-14%,0%,?
O=C(NCc1ccco1)c1ccc2c(c1)C(=O)c1ccccc1-2,28µM*,16µM*,23%,-14%,?
COc1cc(/C=C2\SC(=S)N(NS(=O)(=O)c3ccc(C)cc3)C2=O)ccc1O,25µM*,.,.,.,.
COc1cccc([C@@H]2Oc3ccc(OC)cc3C(=O)[C@H]2OC(=O)NCc2ccco2)c1,-12%,-1%,.,.,.
COc1ccc(C2OC3C(CO)OC(n4cnc5c(=O)[nH]c(N)nc54)C3O2)cc1 (configuration not stated),2%,16µM*,-7%,7%,.
Cc1nn(-c2ccccc2)c(Cl)c1CN(C(=O)CCl)c1ccc(Cl)cc1,7.1µM*,-22%,?,-6%,12
CCOC(=O)c1c(-c2ccc(C)cc2)csc1NC(=O)c1cc(-c2ccc(OC)cc2)on1,.,.,7%[46 µM],.,.
CC1CCCC(C)N1C(=O)c1cc(-c2cccs2)on1 (configuration not stated),-3%,14µM*,-4%,-1%,1
O=C(/C=C/c1ccnc2ccccc12)c1cccs1,28µM*,.,.,.,.
Cc1noc(C)c1-c1cc(NC2CCNCC2)ncn1,?,.,-4%,.,.
COc1ccc(S(=O)(=O)Nc2ccc(S(=O)(=O)N3CCOCC3)cc2)cc1,4.5µM*,-4%,-4%,3%,-10
Nc1cc(Cl)c([N+](=O)[O-])cc1O,?,-8%,.,1%,.
NS(=O)(=O)c1ccc(NS(=O)(=O)c2ccc(NC(=S)Nc3ccccc3)cc2)cc1,?,-12%,-17%,-3%,-6
Cc1cccc(NC(=S)NC(=O)CCc2ccccc2)c1C,13µM*,-28%,12%,?,27
CCOC(=O)CNC(=O)c1ccc2[nH]c3c(c2c1)CCCC3,-7%,-15%,-5%,-5%,7
Cc1ccc(NC(=O)CSc2nnc3[nH]c(=O)cc(-c4ccccc4)n23)cc1Cl,.,.,5%[46 µM],.,.
CCOC(=O)c1cnc2ccc(C(=O)OC)cc2c1Nc1ccc(C(=O)O)cc1,4%,.,.,.,.
O=S(=O)(c1cnc(Cl)c(Br)c1)N1CCCCCC1,8.9µM*,-15%,15%,-4%,-5
CCCC(O)(CCN1CCCCC1)c1ccc(OCC)cc1 (configuration not stated),0.89µM*,-2%,-11%,6%,10
O=C(NCC1CCCO1)c1ccc(COc2ccc(F)cc2)o1 (configuration not stated),10µM*,25µM*,1%,-9%,-20
COc1ccc(C(=O)C2CCN(C(=O)c3ccc(C)cc3)CC2)cc1,5µM*,-6%,?,-2%,7
CCOc1ccc(S(=O)(=O)NCc2ccco2)c2ccccc12,14µM*,?,14%,?,12
COc1ccc(-c2nnc(SCc3cccc(C)c3)n2N)cc1,1%,-16%,-6%,4%,0
SMILES,ALDH1A1 inh,HPGD inh,Lamin A splicing,ALOX12 inhib,PNC assembly inh
Cc1cc(Cl)c(OCCOCCN2CCCCC2)c(Br)c1,?,-12%,14%,-6%,-102*
Cc1cc2c(cc1NC(=O)c1ccccc1C)n(C)c(=O)c(=O)n2C,.,.,-14%[46 µM],.,.
CC(=O)c1ccc(NC(=O)CCc2c(C)nn(-c3ccc4nncn4n3)c2C)cc1,.,.,1%[46 µM],.,.
O=C1CCCc2cc(S(=O)(=O)N3CCCC(C(=O)NCc4ccc(Cl)cc4)C3)ccc2N1 (configuration not stated),.,.,-7%[46 µM],.,.
Nc1nc(-c2cccnc2)nc2sc3c(c12)CCCC3,-6%,.,17%[46 µM],.,.
Cc1cc(=O)oc2cc(OCC(=O)OCc3nnc(-c4ccccc4)o3)ccc12,?,?,-8%,10%,-86*
Cc1ccc2[nH]c(-c3ccccc3)cc(=O)c2c1,-26%,?,?,-2%,-111*
O=C(Nc1cccc(S(=O)(=O)N2CCOCC2)c1)c1ccc2c(=O)n3c(nc2c1)CCCCC3,5.6µM*,.,?,.,.
O=C(CN(Cc1ccco1)S(=O)(=O)c1ccccc1)N/N=C/c1ccccc1C(=O)O,6%,.,.,.,.
O=S(=O)(/N=C/c1c(O)ccc2ccccc12)c1cccs1,11µM*,?,-10%,0%,32
CCOC(=O)N1CCC(N2Cc3cccc(C(=O)Nc4ccc(F)cc4)c3C2=O)CC1,6%,-14%,20%[0.0737 µM],-8%,41
C=CCC(C)(O)/C=C/c1ccccc1 (configuration not stated),1%,-10%,.,.,.
O=C(c1cc(-c2cccc(O)c2)on1)N1CCCCC1,?,4.5µM*,-7%,-1%,?
O=C(N/N=C/c1ccc2c(c1)OCO2)C1COc2ccccc2O1 (configuration not stated),?,-18%,7%,-5%,?
CCOC(=O)c1c(C)[nH]c(C)c1S(=O)(=O)N(C)CC(=O)NCc1ccc(Cl)cc1,.,.,3%[46 µM],.,.
O=C(O)COc1ccc2c(-c3ccccc3)cc(=O)oc2c1,?,18µM*,-9%,5%,?
C[C@@H](O)CNC(C)(C)CC(=O)N[C@@H]1CCc2ccccc2N(Cc2ccc(-c3ccccc3-c3nn[nH]n3)cc2)C1=O,5%,1%,.,-3%[0.00818 µM],.
Cc1ccc(C)c(Cn2nnc3c(=O)[nH]c(C4CCCN(C(=O)C5CCC5)C4)nc32)c1 (configuration not stated),?,4.5µM*,?,-8%,33
Cc1ccc(CNC(=O)[C@H]2C[C@@H]2[C@H](NP(=O)(c2ccccc2)c2ccccc2)c2ccccc2)c(F)c1F,-5%,-8%,.,0%,.
